Data on three compounds can be found in ChEMBL document CHEMBL1961873, “Compounds: GSK PKIS; Assays: Nanosyn kinase panel” (2012).

In assay [1] the target is Tyrosine-protein kinase SYK (Homo sapiens) (UniProt P43405). The conditions noted are these: at 1 µM.
The target in assay [2] is T1, Tyrosine-protein kinase Tec (Homo sapiens) (UniProt P42680).
T1 sequence (whole entry): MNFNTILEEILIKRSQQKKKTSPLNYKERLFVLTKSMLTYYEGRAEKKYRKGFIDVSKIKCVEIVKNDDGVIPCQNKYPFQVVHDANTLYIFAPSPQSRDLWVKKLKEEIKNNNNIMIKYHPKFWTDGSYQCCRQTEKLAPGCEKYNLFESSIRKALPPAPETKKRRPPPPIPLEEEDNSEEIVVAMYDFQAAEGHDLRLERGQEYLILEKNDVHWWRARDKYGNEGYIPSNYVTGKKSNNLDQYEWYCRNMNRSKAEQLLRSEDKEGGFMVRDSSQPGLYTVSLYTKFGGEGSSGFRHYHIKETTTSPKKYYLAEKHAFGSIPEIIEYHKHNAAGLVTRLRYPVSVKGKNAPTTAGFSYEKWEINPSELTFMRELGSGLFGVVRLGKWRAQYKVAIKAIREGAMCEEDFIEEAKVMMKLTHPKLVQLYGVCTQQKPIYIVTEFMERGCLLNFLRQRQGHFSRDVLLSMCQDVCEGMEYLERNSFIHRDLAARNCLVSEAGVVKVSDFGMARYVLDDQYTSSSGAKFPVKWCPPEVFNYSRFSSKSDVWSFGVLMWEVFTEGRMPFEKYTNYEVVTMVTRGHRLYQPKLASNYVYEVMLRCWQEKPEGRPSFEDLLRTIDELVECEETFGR
The conditions noted are these: at 0.1 µM.

In assay [3] the target is T1, Tyrosine-protein kinase Tec (Homo sapiens). The conditions noted are these: at 1 µM.
Assay [4] has as its target Angiopoietin-1 receptor (Homo sapiens) (UniProt Q02763). The conditions noted are these: at 0.1 µM.
Assay [5] has the same target. The conditions noted are these: at 1 µM.
Assay [6] concerns the target T2, Non-receptor tyrosine-protein kinase TNK1 (Homo sapiens) (UniProt Q13470).
T2 sequence (whole entry): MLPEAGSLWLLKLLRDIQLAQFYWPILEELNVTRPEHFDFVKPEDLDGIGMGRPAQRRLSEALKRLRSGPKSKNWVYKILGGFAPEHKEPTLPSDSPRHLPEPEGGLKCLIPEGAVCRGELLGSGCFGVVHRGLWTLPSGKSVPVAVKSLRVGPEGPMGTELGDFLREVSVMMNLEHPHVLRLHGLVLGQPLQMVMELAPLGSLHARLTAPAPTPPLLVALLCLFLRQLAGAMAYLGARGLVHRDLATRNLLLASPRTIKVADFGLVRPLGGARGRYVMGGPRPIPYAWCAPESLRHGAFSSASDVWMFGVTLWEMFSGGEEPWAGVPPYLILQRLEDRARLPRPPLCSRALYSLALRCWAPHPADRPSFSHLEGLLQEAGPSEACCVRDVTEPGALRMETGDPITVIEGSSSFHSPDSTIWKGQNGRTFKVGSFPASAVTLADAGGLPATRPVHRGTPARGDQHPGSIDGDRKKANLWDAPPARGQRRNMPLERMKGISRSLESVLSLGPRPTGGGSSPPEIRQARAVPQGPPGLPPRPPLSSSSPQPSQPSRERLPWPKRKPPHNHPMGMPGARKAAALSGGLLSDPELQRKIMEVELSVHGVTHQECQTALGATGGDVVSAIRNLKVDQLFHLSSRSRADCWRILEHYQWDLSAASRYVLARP
The conditions noted are these: at 0.1 µM.

Assay [7] deals with T2, Non-receptor tyrosine-protein kinase TNK1 (Homo sapiens). The conditions noted are these: at 1 µM.
For assay [8], the target named is Activated CDC42 kinase 1 (Homo sapiens) (UniProt Q07912). The conditions noted are these: at 0.1 µM.
For assay [9] the target is unchanged. The conditions noted are these: at 1 µM.
For assay [10], the target named is High affinity nerve growth factor receptor (Homo sapiens) (UniProt P04629). The conditions noted are these: at 0.1 µM.
The target is the same in assay [11]. The conditions noted are these: at 1 µM.
Assay [12] deals with BDNF/NT-3 growth factors receptor (Homo sapiens) (UniProt Q16620). The conditions noted are these: at 0.1 µM.
Assay [13] has the same target. The conditions noted are these: at 1 µM.
In assay [14] the target is NT-3 growth factor receptor (Homo sapiens) (UniProt Q16288). The conditions noted are these: at 0.1 µM.
The target is the same in assay [15]. The conditions noted are these: at 1 µM.
Assay [16] deals with T3, Tyrosine-protein kinase TXK (Homo sapiens) (UniProt P42681).
T3 sequence (whole entry): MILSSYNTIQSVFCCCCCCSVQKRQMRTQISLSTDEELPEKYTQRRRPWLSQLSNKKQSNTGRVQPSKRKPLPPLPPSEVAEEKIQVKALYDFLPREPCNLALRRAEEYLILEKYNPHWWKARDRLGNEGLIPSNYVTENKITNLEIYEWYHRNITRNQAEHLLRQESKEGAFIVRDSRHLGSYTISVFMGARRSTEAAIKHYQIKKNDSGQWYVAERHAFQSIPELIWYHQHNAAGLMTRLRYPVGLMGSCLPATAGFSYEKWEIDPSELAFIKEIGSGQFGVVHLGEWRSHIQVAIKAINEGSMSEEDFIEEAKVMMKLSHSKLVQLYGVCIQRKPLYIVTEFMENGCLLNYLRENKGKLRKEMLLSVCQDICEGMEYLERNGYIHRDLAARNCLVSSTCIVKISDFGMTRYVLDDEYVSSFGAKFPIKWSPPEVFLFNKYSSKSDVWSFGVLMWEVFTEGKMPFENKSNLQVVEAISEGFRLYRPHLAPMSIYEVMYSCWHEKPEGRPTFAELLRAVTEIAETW
The conditions noted are these: at 0.1 µM.

In assay [17] the target is T3, Tyrosine-protein kinase TXK (Homo sapiens). The conditions noted are these: at 1 µM.
Assay [18] deals with Non-receptor tyrosine-protein kinase TYK2 (Homo sapiens) (UniProt P29597). The conditions noted are these: at 0.1 µM.
For assay [19], the target named is T4, Dual specificity protein kinase TTK (Homo sapiens) (UniProt P33981).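 Further: reported figures are mean TTK inhibition at 1 µM.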
T4 sequence (whole entry): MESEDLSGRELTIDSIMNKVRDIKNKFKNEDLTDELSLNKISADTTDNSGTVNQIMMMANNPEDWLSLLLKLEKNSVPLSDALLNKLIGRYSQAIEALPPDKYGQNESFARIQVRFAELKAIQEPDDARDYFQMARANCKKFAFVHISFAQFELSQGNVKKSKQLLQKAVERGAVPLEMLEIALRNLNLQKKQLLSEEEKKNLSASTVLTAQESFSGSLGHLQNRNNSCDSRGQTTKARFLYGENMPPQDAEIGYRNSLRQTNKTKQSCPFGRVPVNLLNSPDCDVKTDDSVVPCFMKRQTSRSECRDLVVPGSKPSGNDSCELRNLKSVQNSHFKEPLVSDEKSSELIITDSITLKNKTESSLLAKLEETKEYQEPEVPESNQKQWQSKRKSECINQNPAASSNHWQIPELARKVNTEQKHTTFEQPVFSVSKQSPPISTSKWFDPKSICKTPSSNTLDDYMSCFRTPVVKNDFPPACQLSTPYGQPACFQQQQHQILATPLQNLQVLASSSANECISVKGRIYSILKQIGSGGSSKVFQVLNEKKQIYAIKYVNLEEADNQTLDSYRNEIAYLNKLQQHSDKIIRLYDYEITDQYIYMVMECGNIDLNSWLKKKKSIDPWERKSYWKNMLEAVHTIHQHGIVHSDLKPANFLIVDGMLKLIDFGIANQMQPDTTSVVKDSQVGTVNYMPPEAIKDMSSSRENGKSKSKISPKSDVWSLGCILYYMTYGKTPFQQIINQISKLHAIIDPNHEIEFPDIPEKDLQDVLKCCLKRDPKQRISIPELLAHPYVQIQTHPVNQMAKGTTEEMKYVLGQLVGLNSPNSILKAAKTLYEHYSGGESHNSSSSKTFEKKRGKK
The conditions noted are these: at 1 µM.

Assay [20] concerns the target T5, Aurora kinase A (Homo sapiens) (UniProt O14965).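 Further: each reported value is a mean percent inhibition of Aurora-A.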
T5 sequence (whole entry): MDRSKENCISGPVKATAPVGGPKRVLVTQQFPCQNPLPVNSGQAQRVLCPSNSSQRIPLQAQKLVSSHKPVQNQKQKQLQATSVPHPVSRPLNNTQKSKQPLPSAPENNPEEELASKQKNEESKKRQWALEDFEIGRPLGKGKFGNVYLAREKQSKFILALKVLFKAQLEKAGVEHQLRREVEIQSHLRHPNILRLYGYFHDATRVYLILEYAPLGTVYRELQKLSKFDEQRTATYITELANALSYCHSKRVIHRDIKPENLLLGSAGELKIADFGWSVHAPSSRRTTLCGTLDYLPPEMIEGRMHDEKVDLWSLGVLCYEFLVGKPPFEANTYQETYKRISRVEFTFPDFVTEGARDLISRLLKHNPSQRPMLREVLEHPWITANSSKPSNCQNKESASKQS
The conditions noted are these: at 0.1 µM.

Chain of BDNF/NT-3 growth factors receptor (Homo sapiens) (Q16620 32-822 limits assumed): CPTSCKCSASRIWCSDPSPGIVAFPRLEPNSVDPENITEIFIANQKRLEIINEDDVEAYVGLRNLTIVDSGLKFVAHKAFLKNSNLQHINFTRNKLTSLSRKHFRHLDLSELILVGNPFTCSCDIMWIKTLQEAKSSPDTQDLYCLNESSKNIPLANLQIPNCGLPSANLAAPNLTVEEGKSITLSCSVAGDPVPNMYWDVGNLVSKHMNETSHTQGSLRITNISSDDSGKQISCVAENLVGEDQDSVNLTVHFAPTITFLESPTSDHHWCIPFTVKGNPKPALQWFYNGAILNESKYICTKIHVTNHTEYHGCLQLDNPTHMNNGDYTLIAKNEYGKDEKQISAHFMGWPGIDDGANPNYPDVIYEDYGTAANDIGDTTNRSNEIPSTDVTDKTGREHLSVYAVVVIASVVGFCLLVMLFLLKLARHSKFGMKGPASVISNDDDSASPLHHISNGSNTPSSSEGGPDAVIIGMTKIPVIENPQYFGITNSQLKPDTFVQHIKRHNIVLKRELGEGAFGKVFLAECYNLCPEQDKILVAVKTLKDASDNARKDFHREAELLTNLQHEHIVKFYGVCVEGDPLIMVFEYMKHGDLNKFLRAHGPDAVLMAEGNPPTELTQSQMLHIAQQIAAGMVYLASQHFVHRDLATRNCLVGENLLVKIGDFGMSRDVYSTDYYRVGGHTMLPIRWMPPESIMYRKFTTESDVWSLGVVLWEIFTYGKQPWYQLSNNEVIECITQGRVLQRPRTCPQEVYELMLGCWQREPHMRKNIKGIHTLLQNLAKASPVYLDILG
Chain of NT-3 growth factor receptor (Homo sapiens) (Q16288 32-839 limits assumed): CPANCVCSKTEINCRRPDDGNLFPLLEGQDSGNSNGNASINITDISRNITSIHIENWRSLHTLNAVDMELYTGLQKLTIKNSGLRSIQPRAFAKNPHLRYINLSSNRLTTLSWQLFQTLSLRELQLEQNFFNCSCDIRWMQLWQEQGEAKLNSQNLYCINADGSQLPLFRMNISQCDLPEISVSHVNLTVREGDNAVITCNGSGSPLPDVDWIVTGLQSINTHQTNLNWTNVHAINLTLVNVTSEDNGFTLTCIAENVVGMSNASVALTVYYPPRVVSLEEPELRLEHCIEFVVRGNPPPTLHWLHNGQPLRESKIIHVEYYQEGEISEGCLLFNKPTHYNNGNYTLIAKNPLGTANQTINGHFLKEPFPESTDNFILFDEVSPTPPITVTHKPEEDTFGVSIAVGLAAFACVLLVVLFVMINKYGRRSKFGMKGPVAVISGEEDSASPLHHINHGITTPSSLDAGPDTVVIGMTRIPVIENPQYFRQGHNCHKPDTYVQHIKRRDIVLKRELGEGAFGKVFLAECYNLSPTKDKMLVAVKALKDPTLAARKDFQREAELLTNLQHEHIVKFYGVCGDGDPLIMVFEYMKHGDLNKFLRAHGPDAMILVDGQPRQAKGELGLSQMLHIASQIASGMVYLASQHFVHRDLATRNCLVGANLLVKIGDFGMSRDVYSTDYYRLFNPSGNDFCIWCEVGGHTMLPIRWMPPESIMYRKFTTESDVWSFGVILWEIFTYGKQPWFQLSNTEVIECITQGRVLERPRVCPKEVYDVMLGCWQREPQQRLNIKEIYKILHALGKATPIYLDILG
Chain of Angiopoietin-1 receptor (Homo sapiens) (Q02763 whole entry): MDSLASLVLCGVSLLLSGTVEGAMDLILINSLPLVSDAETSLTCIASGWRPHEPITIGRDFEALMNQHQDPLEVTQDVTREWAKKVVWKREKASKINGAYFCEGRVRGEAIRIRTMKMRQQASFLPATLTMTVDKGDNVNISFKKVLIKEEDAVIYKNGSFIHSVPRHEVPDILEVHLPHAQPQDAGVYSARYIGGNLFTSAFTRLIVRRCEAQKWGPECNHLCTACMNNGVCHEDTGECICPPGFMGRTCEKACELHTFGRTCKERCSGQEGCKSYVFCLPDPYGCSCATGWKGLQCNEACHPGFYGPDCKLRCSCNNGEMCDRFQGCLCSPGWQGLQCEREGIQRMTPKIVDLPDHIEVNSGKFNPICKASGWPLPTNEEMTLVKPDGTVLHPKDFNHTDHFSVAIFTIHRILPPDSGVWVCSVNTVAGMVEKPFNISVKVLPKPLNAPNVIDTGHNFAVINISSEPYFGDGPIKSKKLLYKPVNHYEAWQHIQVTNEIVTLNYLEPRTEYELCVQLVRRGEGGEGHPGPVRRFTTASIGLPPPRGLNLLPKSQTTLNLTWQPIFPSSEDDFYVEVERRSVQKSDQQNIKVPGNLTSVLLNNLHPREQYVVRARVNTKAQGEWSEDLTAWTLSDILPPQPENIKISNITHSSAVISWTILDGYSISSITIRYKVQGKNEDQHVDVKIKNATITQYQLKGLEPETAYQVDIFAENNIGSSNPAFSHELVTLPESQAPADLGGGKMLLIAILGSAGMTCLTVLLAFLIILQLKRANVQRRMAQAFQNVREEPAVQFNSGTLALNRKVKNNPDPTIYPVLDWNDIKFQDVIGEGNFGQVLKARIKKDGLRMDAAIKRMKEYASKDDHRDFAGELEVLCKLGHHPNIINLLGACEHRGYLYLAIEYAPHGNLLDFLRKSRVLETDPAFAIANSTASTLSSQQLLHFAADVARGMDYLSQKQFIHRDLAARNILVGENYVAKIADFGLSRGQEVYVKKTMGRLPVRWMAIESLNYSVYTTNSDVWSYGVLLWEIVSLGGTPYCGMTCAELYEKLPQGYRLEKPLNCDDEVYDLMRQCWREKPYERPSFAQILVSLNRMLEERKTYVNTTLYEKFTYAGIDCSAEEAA
Chain of Activated CDC42 kinase 1 (Homo sapiens) (Q07912 whole entry, looked up): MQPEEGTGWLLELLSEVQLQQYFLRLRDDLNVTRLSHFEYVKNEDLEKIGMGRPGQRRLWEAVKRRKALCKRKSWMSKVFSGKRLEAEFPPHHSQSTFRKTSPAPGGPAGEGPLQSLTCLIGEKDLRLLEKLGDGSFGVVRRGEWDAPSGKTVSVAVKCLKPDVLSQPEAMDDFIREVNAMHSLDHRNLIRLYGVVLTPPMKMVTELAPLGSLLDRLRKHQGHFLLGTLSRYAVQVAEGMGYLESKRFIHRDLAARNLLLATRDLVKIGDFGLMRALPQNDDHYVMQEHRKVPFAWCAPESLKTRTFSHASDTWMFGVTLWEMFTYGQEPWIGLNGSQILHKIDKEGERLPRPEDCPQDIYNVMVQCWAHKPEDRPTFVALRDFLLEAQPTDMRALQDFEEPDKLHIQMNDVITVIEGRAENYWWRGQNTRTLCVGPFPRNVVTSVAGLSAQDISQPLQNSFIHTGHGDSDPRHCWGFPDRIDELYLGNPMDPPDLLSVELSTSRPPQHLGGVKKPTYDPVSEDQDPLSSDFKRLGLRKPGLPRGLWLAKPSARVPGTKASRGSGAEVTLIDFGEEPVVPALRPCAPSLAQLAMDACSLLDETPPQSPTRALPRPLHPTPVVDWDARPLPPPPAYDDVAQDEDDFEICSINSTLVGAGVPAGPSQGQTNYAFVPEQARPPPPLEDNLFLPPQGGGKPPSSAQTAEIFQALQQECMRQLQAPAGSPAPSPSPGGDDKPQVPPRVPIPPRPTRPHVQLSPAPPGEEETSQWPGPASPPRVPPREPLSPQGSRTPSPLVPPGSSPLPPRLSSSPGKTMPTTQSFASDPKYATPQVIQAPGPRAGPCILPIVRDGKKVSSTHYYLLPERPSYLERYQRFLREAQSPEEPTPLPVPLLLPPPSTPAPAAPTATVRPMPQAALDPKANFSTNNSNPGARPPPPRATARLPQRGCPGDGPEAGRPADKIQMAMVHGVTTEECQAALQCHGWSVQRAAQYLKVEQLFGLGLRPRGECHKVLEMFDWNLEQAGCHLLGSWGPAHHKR
Chain of High affinity nerve growth factor receptor (Homo sapiens) (P04629 33-796 limits assumed): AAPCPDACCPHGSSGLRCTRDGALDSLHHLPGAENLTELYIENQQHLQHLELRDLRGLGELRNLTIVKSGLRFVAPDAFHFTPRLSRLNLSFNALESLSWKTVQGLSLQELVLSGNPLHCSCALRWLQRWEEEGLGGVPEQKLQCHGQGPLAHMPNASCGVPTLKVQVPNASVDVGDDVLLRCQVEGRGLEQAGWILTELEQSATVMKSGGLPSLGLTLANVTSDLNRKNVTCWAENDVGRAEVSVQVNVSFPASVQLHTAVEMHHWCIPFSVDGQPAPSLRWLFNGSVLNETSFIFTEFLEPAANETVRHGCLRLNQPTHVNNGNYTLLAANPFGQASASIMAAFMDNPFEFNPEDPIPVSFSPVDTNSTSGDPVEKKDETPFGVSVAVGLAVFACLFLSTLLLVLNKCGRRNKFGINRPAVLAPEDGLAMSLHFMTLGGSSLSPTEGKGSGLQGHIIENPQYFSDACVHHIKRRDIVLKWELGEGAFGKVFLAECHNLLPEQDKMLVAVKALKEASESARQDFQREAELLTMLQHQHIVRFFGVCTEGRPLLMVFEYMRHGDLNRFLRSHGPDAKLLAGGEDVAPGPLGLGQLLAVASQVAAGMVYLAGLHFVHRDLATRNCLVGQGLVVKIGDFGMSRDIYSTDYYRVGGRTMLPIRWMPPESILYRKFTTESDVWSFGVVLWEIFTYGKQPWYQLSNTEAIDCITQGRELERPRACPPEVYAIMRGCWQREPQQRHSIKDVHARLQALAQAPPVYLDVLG

As a reminder, the inhibition is the drop in the measured response relative to a control, in per cent. Regarding `C[C@@H](Oc1cc(-n2cnc3ccc(OC[C@@H](O)CO)cc32)sc1C(N)=O)c1ccccc1Cl`, the inhibition is 0.64% in assay [1]; -0.35% in [2]; -0.09% in assay [3]; 2.55% in assay [4]; 14.6% in [5]; -0.47% in [6]. Moreover, the inhibition in [7] was 18.2%; in assay [8], -0.26%; in [9], 2.04%; in assay [10] it was 0.33%; in [11], 3.73%; in assay [12], 1.11%. For the same compound, the inhibition worked out at 14.7% in [13]; 3.59% in assay [14]; 29.4% in assay [15]; 0.37% in assay [16]; 3.1% in assay [17]; 3.13% in [18]. The values for the inhibition in assay [19] and in [20] were 1.94% and -0.94%, respectively.

Take `N#Cc1cccc(Nc2nccc(-c3cnn4ncccc34)n2)c1`: the inhibition came to 53.2% in assay [1]; 8.87% in [2]; 39.3% in assay [3]; 3.66% in [4]; 18.6% in assay [5]; 11.9% in assay [6]. The inhibition is 52.3% in assay [7]; 2.35% in assay [8]; 11.7% in assay [9]; 15.4% in [10]; 65.7% in assay [11]; 24.3% in [12]. Besides, the inhibition is 75.3% in [13]; 28.2% in [14]; 87.5% in assay [15]; 5.32% in assay [16]; 24.4% in [17]; -4.17% in assay [18]. Further, the inhibition came to 35% in [19] and 11.3% in assay [20].

As for `COc1cc(/C=N/Nc2ncnc3c2cnn3C(C)C)ccc1O`, the inhibition in assay [1] worked out at 35.4%; in assay [2], 3.27%; in [3], 13.6%; in [4], 0.88%; in assay [5] it was 12.2%; in assay [6], 1.37%. The inhibition stood at 7.79% in assay [7]; 0.51% in assay [8]; 5.5% in assay [9]; 1.66% in [10]; 8.39% in assay [11]; 4.28% in [12]. Further, the inhibition in assay [13] is 31.4%; in [14] it was 3.32%; in assay [15], 29.1%; in [16], 3.5%; in [17], 14.1%; in assay [18], 0.13%. Besides, the inhibition in assay [19] amounted to 2.81%; in assay [20] it was 3.73%.
